Experimental data published in PubChem BioAssay (NCI).
The panel holds about 79,000 compounds, 15% with a hit somewhere; the sample as a whole holds those more often. Calls of active or inactive are those of the source. Cut-off read from the data, not from the text of the source: active = growth inhibition above about 70%; inactive = the rest.

Columns and labels:
[1] = NCI Yeast Anticancer Drug Screen. Data for the rad52 strain (AID 147);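 note: 0% = growth of vehicle-treated control cultures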; details: S. cerevisiae rad52 mutant growth inhibition, active compounds read high
Summary of the method: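 Here a repair-compromised yeast strain receives each compound; its growth is then quantified and normalised to vehicle-only controls.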

[2] = NCI Yeast Anticancer Drug Screen. Data for the wt1 strain (AID 149);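 note: 0% = growth of vehicle-treated wt1 cultures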; details: S. cerevisiae wt1 strain (SPY 50644) growth inhibition, active compounds read high
Summary of the method: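 Compounds are added to wt1 yeast cultures. Growth is then measured. Inhibition is expressed relative to vehicle-treated controls.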

[3] = NCI Yeast Anticancer Drug Screen. Data for the rad50EPP+ strain (AID 151);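 note: 0% = growth of vehicle-treated control cultures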; details: S. cerevisiae rad50 mutant strain, active compounds read high
Summary of the method: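 Read-out is yeast growth inhibition relative to vehicle; cells used were the rad50EPP+ strain.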

[4] = NCI Yeast Anticancer Drug Screen. Data for the mgt1 strain (AID 153); details: S. cerevisiae mgt1 mutant growth inhibition, active compounds read high
Summary of the method: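 Measured: inhibition of mgt1 yeast growth by compound, normalized to vehicle-treated cultures.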

[5] = NCI Yeast Anticancer Drug Screen. Data for the rad50 strain (AID 155);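 note: 0% = growth of vehicle-only cultures of the same strain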; details: S. cerevisiae rad50 strain growth inhibition, active compounds read high
Summary of the method: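 Inhibition values express reduced yeast growth in compound-treated cultures relative to vehicle-treated controls.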

[6] = NCI Yeast Anticancer Drug Screen. Data for the mec2-1 strain (AID 157); details: S. cerevisiae mec2-1 strain, active compounds read high
Summary of the method: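 Using mec2-1 yeast: add compound, measure growth, express inhibition versus vehicle-treated cultures.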

[7] = NCI Yeast Anticancer Drug Screen. Data for the rad14 strain (AID 159);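 note: 0% = growth of vehicle-treated control cultures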; details: S. cerevisiae rad14 strain growth inhibition, active compounds read high
Summary of the method: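 A mutant yeast strain defective in DNA damage repair is treated with compound; inhibition of its growth is scored against untreated, vehicle-exposed cultures.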

[8] = NCI Yeast Anticancer Drug Screen. Data for the sgs1 mgt1 strain (AID 161);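 note: 0% = growth of cultures given vehicle only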; details: S. cerevisiae sgs1 mgt1 strain, active compounds read high
Summary of the method: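 This yeast growth screen uses a strain with defined DNA-repair lesions; compound-treated growth is compared with vehicle-treated growth.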

[9] = NCI Yeast Anticancer Drug Screen. Data for the CLN2oe strain (AID 163);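 note: 0% = growth of vehicle-only control cultures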; details: S. cerevisiae CLN2oe strain, active compounds read high
Summary of the method: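 Whole-cell yeast growth assay. A strain engineered for altered cell-cycle control received compound, and inhibition relative to vehicle-treated cultures was recorded.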

[10] = NCI Yeast Anticancer Drug Screen. Data for the cln2 rad14 strain (AID 165);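 note: 0% = growth equal to vehicle treated cultures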; details: S. cerevisiae cln2 rad14 strain, active compounds read high
Summary of the method: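 Yeast strain cln2 rad14, bearing defects in cell cycle control and DNA repair, serves as the test system; values reflect growth inhibition compared with vehicle.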

[11] = NCI Yeast Anticancer Drug Screen. Data for the bub3 strain (AID 167); details: S. cerevisiae bub3 mutant strain, active compounds read high
Summary of the method: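 Steps: expose the mutant yeast strain to compound; grow alongside vehicle-treated cultures; measure growth; express inhibition against the vehicle cultures.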

[12] = NCI Yeast Anticancer Drug Screen. Data for the wt2 strain (AID 169);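 note: 0% = growth of vehicle-treated yeast cultures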; details: S. cerevisiae wt2 strain growth inhibition, active compounds read high
Summary of the method: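 Treated yeast vs. vehicle-treated yeast: growth inhibition determined.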

[13] = NCI Yeast Anticancer Drug Screen. Data for the mlh1 strain (AID 171);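 note: 0% = growth of vehicle-treated control cultures of the same strain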; details: S. cerevisiae mlh1 strain growth inhibition, active compounds read high
Summary of the method: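 A yeast strain with a defined genetic lesion serves as the test organism. Cultures receive compound or vehicle, and growth is measured.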

[14] = NCI Yeast Anticancer Drug Screen. Data for the sgs1 strain (AID 173);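 note: 0% = growth of vehicle-only control cultures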; details: S. cerevisiae sgs1 mutant, active compounds read high
Summary of the method: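 A genetically defined yeast mutant is incubated with the test compound, and its growth is compared to that of the same strain given vehicle.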

[15] = NCI Yeast Anticancer Drug Screen. Data for the mlh1 rad18 strain (AID 175); details: S. cerevisiae mlh1 rad18 strain growth inhibition, active compounds read high
Summary of the method: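 Steps: expose repair-defective yeast to compound; measure growth; express inhibition against vehicle-treated controls.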

[16] = at 5.0 µM (retest, dose inferred, filed as 0.5)
[17] = at 50.0 µM (retest, dose inferred, filed as 5.0)

Measured: growth inhibition

C[C@]12CC[C@H](O)CC1=CC[C@@H]1C2CC[C@]2(C)C(=O)NC(=O)CC12 (stereo partly drawn)
inactive: [1]; at 1.2 µM -27% | [1]; at 3.7 µM -23% | [1]; at 11.0 µM -17% | [1]; at 33.0 µM 58% | [2]; at 1.2 µM -22% | [2]; at 3.7 µM -24% | [2]; at 11.0 µM -21% | [2]; at 33.0 µM 55% | [3]; at 1.2 µM -33% | [3]; at 3.7 µM -19% | [3]; at 11.0 µM 18% | [4]; at 1.2 µM -41% | [4]; at 3.7 µM -16% | [5]; at 1.2 µM -16% | [5]; at 3.7 µM -19% | [5]; [16] -4% | [5]; at 11.0 µM -13% | [5]; at 33.0 µM 53% | [5]; [17] 69% | [6]; at 1.2 µM -23% | [6]; at 3.7 µM -24% | [6]; [16] -39% | [6]; at 11.0 µM -27% | [6]; at 33.0 µM 14% | [7]; at 1.2 µM -50% | [7]; at 3.7 µM -50% | [7]; at 11.0 µM -38% | [7]; at 33.0 µM 64% | [8]; [16] 33% | [9]; at 1.2 µM -36% | [9]; at 3.7 µM -45% | [9]; at 11.0 µM -48% | [9]; at 33.0 µM 67% | [10]; [16] 1% | [11]; at 1.2 µM -23% | [11]; at 3.7 µM -15% | [11]; [16] -4% | [11]; at 11.0 µM -12% | [11]; at 33.0 µM 60% | [12]; at 1.2 µM -14% | [12]; at 3.7 µM 27% | [13]; at 1.2 µM -33% | [13]; at 3.7 µM -3% | [14]; at 1.2 µM 17% | [14]; at 3.7 µM 45% | [15]; [16] -25%
active: [1]; at 100.0 µM 85% | [2]; at 100.0 µM 84% | [3]; at 33.0 µM 74% | [3]; at 100.0 µM 93% | [4]; at 11.0 µM 79% | [4]; at 33.0 µM 94% | [4]; at 100.0 µM 96% | [5]; at 50.0 µM 82.4% | [5]; at 100.0 µM 88% | [6]; [17] 82% | [6]; at 50.0 µM 77.9% | [6]; at 100.0 µM 83% | [7]; at 100.0 µM 87% | [8]; [17] 94% | [8]; at 50.0 µM 91.8% | [9]; at 100.0 µM 91% | [10]; [17] 80% | [10]; at 50.0 µM 84.7% | [11]; [17] 90% | [11]; at 50.0 µM 80% | [11]; at 100.0 µM 86% | [12]; at 11.0 µM 78% | [12]; at 33.0 µM 94% | [12]; at 100.0 µM 97% | [13]; at 11.0 µM 71% | [13]; at 33.0 µM 94% | [13]; at 100.0 µM 96% | [14]; at 11.0 µM 90% | [14]; at 33.0 µM 96% | [14]; at 100.0 µM 97% | [15]; [17] 82% | [15]; at 50.0 µM 70.3%
